# From PubChem BioAssay
# This is a sample that favours compounds with a hit; in the whole collection about 2.6% have one here.
# BaF3 parental: reduces parental Ba/F3 cell viability, JAK2V617F counter-screen; inhibition, % at 5.6 µM; 220,000 tested, 1.1% active; CellTiter-Glo ATP luminescence; AID 1486;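 active = inhibition above a per-campaign cutoff, the mean inhibition of all tested compounds plus 3 SD, cut at about 27% in these data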;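 note: 0% = DMSO wells and 100% = JAK Inhibitor I control wells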
# IEC-6 cytotox: kills IEC-6 intestinal cells in KLF5 counter-screen; inhibition, % at 5 µM; 290,000 tested, 0.78% active; IEC-6 cytotoxicity, luminescence viability; in the data active = inhibition above about 22%;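 note: 0% = plate median of test compound wells and 100% = cytotoxic reference compound wells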
# Ba/F3 V617F tox: loss of viability in JAK2V617F-driven Ba/F3 cells; Ba/F3 EpoR-JAK2V617F viability, ATP luminescence; inhibition, % at 5.6 µM; 220,000 tested, 1.1% active; AID 1446;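 active = inhibition above the campaign mean plus 3 SD over all tested compounds, cut at about 24% in these data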;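 note: cytokine-independent growth of Ba/F3 cells driven by EpoR plus mutant JAK2; 0% = DMSO-treated cells and 100% = JAK inhibitor I control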
# GPR7 antagonist: blocks human GPR7 receptor signaling; P48145; GPR7-expressing cells, fluorescence antagonist assay; inhibition, % at 4.4 µM; 290,000 tested, 1.1% active; in the data active = inhibition above about 16%, passing the limit was not always enough;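 note: cells stimulated with the agonist NPW; 0% = agonist with vehicle and 100% = vehicle without agonist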
# Target sequence (P48145 whole entry, looked up): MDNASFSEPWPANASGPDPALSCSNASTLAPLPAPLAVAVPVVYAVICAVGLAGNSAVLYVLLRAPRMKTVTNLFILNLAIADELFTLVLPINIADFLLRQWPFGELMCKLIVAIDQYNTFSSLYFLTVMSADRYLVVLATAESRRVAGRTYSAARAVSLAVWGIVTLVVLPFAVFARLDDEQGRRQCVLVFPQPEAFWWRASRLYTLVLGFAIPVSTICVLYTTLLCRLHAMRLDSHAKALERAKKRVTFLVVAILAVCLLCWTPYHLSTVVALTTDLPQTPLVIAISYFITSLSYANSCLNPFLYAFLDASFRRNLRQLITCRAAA
# KLF5 inhibitor: inhibitors of KLF5 expression. DLD-1 KLF5 promoter-luciferase reporter, luminescence. inhibition, % at 5 µM. 290,000 tested, 0.23% active;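 active = inhibition above a per-plate limit of that plate's mean compound inhibition plus 3 SD, cut at about 60% in these data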;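 note: 0% = DMSO wells and 100% = LY294002 at 200 µM; higher means less KLF5 promoter-driven luciferase light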
# FID counter: fluorescent intercalator displacement, NS3 helicase counter-screen. DNA fluorescent intercalator displacement, fluorescence. inhibition, % at 7.9 µM. 290,000 tested, 0.17% active. AID 1845; in the data active = inhibition above about 37%;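 note: 0% = vehicle and 100% = reference compound; higher means more ethidium bromide displaced from hairpin DNA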
# The depositor's hits bear a star; / = no result given.
SMILES,BaF3 parental,IEC-6 cytotox,Ba/F3 V617F tox,GPR7 antagonist,KLF5 inhibitor,FID counter
Cc1cccc(N2CC(O)(c3cccs3)[N+]3=C2CCCC3)c1 (configuration not stated),36*,11,26*,0,11,7
COCCNC(=S)NC(=O)c1ccc(C(C)(C)C)cc1,11,4,1,-11,-26,-23
CCCOC(=O)C[N+](C)(C)CCOC1CC2CCC1(C)C2(C)C (configuration not stated),46*,2,30*,7,24,15
CCN(c1ccc(NC(=O)COC(=O)CCc2cc(OC)c(OC)c(OC)c2)cc1)C(C)C,80*,3,-1,-6,-19,7
CCC1CCCCN1CCCNC(=O)c1cn(CC)c2ccc(S(=O)(=O)N3CCc4ccccc4C3)cc2c1=O (configuration not stated),14,0,4,-8,-28,49*
Cc1ccc(-c2cn(-c3ccc(OC(F)F)cc3)c3[n+]2CCCCC3)cc1,73*,16,78*,17,-7,20
CC(C)Sc1nnc(-c2c[nH]c3ccccc23)n1C,10,0,1,-8,-49,-10
O=C(CC1NCCc2ccccc21)Nc1ccc(Oc2ccccc2)cc1 (configuration not stated),6,6,3,21*,13,2
CCOC(=O)c1[nH]c(C)c(C(=O)Nc2ccc(C)c(Cl)c2)c1C,7,2,2,-7,-5,-5
COc1cccc(Cn2c(NCc3ccco3)nc3c2c(=O)n(C)c(=O)n3C)c1,86*,10,59*,-5,8,-12
Cc1ccsc1/C=N/Nc1cccc(C(=O)O)c1,3,-6,0,-9,11,-20
CC(C)COc1ccc(-c2nn(-c3ccccc3)cc2C(=O)Nc2nccs2)cc1,3,11,-3,9,-11,-4
CCC(=O)NNc1ccc(Br)cc1,8,5,6,-2,6,4
COc1ccc(CN(C(=O)Cc2c[nH]c3ccccc23)C(C(=O)NC2CCCCC2)c2ccc(C)o2)cc1 (configuration not stated),0,-8,0,-22,-25,89*
O=C(/C=C/c1ccc([N+](=O)[O-])s1)N1CCCCC1,7,-1,2,-17,8,-2
O=C(c1ccccc1Cl)N1CCNCC1,4,6,2,-5,6,-8
CCOc1ccc(C2=CSC3=NCCN23)cc1Cl,/,-13,/,0,-22,7
C/C(=C\C(=O)c1ccc(Br)cc1)Nc1ccc(Cl)cc1,92*,7,2,-12,-9,9
CN1/C(=C\C(=O)C[n+]2ccc3ccccc3c2)C(C)(C)c2ccccc21,42*,2,41*,3,22,1
O=C(Nc1ccc(NC(=O)c2ccc(S(=O)(=O)c3ccccc3)cc2)cc1)c1ccccc1,1,3,3,-15,3,46*
Cc1[nH]c2ccccc2c1-c1nc2ccccc2[nH]1,30*,4,11,-1,-7,12
CC(=O)C1=C(O)C(=O)N(C2CCCCC2)C1c1ccccc1 (configuration not stated),5,-2,0,-4,4,-14
N=c1ccn(CC(=O)c2ccc(-c3ccccc3)cc2)cc1,75*,4,98*,-12,-3,23
Cn1c(=O)c2c(nc(NCC(O)CO)n2CCc2ccccc2)n(C)c1=O (configuration not stated),-4,-5,-4,-15,9,-3
Cc1onc(-c2ccccc2)c1C(=O)Nc1ccccc1N1CCOCC1,6,-2,1,3,-20,-20
SMILES,BaF3 parental,IEC-6 cytotox,Ba/F3 V617F tox,GPR7 antagonist,KLF5 inhibitor,FID counter
COc1ccccc1NC(=O)NCCN1C(=O)C2C3C=CC(C3)C2C1=O (configuration not stated),5,1,2,-10,-37,-7
O=C(NCC1CCCO1)C(c1ccc(F)cc1)N(C(=O)Cn1nnc(-c2ccc(F)cc2)n1)c1cccc(O)c1 (configuration not stated),5,-1,-2,-8,-22,-35
COc1ccc(CCNC(=O)CSCc2ccc([N+](=O)[O-])cc2)cc1,4,0,2,0,-24,-7
CC(=O)Nc1cccc(NC(=S)Nc2cccc(Cl)c2C)c1,90*,3,-2,15,-18,1
O=S1(=O)Nc2c(ccc3cccnc23)-c2ccccc21,13,67*,3,-6,55,-10
COc1ccc(C(=O)N2c3ccc(F)cc3CCC2C)cc1OC (configuration not stated),2,5,2,-3,10,-31
CCC(=O)N(CCC(Cc1ccccc1)c1ccco1)Cc1ccco1 (configuration not stated),0,-3,1,10,-20,-33
CC(=O)C1C(c2ccc(C)cc2)c2c(noc2C)CC1(C)O (configuration not stated),4,-3,-4,-1,-8,-15
COCCCNCCOc1ccccc1-c1ccccc1,5,9,4,4,-15,14
COc1ccc(O)c(-c2cn[nH]c2-c2cccs2)c1,4,-2,1,20*,-4,0
CC(C)(C)c1nc(NC(=O)Nc2ccccc2)sc1Br,-4,6,-4,32*,-49,-2
CC(C)c1ccccc1NC(=O)C1CC(=O)N(C2CCCC2)C1 (configuration not stated),/,2,/,-7,-36,-13
O=C(NCc1ccc(Cl)cc1)C1CCCO1 (configuration not stated),5,-7,-4,10,-17,2
Cc1noc(C)c1CSc1nc2[nH]ncc2c(=O)n1-c1ccccc1,73*,82*,70*,11,74*,-9
OCC1(Cc2ccc(Cl)cc2)CCN(CC2CC=CCC2)CC1 (configuration not stated),4,10,8,7,-20,18
c1ccc(-c2nc(NCCCN3CCOCC3)c3ccccc3n2)cc1,5,3,1,-14,-32,55*
CC1(C)Cc2cccc(OCC(=O)OCC(=O)Nc3cccc(S(N)(=O)=O)c3)c2O1,-3,0,-8,10,-4,-8
O=C1C(Cc2ccc(O)cc2)NC(=S)N1c1ccccc1 (configuration not stated),2,-3,-4,-5,-16,3
Cc1ccc(N2C(=O)[C@@H]3[C@H](C2=O)[C@H]2C=CC=NN2[C@@H]3C(=O)Nc2ccccc2)cc1,-4,-3,-1,-13,8,-10
CC(C)CCNC(=O)CCc1nnc(COc2ccccc2)o1,81*,-2,0,4,-3,-9
COc1ccccc1CNC(=O)c1c(N)n(CCCN2CCOCC2)c2nc3ccccc3nc12,6,6,3,10,10,-2
COc1cccc(-c2csc3nnc(SCC(=O)NCc4cccs4)n23)c1,3,-5,-3,-14,-7,-15
COc1ccc(C2=NCC(CSc3nnc(-c4ccc5c(c4)OCO5)o3)S2)cc1 (configuration not stated),51*,-1,-1,-1,-16,-7
Nc1ccc(Br)cc1-c1nc2ccccc2[nH]c1=O,100*,39*,66*,6,-32,3
O=C(CCc1ccccc1)Nc1cc(Cl)ccc1O,29*,0,23,-9,-24,0
COc1ccc(-n2c(-c3ccccc3)c[n+]3c2CCC3)cc1,63*,2,75*,-4,-25,-3
CSc1cccc(NC(=O)C2CCCN(S(=O)(=O)c3ccc(F)cc3)C2)c1 (configuration not stated),8,5,5,19*,-26,-12
CC1(C)Cc2c(sc(NC(=O)c3ccc(S(=O)(=O)N4CCCCCC4)cc3)c2C(N)=O)C(C)(C)N1,/,-5,/,4,-28,31
CC#CC[N+](C)(C)CC(=O)c1ccccc1,0,-2,0,-1,-12,2
